Reference: PubChem BioAssay AID504832 (National Center for Advancing Translational Sciences (NCATS), 2011)
Among all 310,000 compounds or so, about 18,000 (5.8%) were called active. Another 22% or so got no clear call; they are omitted. The entries come from a sample that favours actives as a whole. A number with no mark means an inactive call. The call rests on the fitted dose curve; in most records, active means well fitted inhibition curve with a large enough effect; inconclusive means small, poorly fitted or top-dose-only effect, or another doubt; inactive means no such curve, though single readings can be large or run the other way.

Test: Primary qHTS for delayed death inhibitors of the malarial parasite plastid, 48 hour incubation
Conditions: P. falciparum luciferase growth in erythrocytes; series mostly up to 28.7 µM; activity change, negative = inhibition: at the top concentration
Excerpt: The goal of this screen is to discover new antimalarial compounds that act by inhibiting the development of the apicoplast in the malarial parasite Plasmodium falciparum. The biochemical processes that make this organelle essential for erythrocytic stage parasites are not well understood. However, antibiotics such as azithromycin and tetracycline, which target the apicoplast translational machinery, have a potent antimalarial effect.
We have developed a cell-based assay that measures parasite growth based on the expression of an integrated copy of a firefly luciferase reporter. To detect small molecules that cause this "delayed death" phenotype, erythrocytes infected with the luciferase-expressing parasites were incubated with compounds for either one or two generations, corresponding to 48 and 96 hours, respectively. Compounds that inhibit parasite growth in the second generation, but not the first, should be enriched in antimalarials that target the apicoplast. Growth inhibition is detected by a decrease in luciferase activity.
Assay Provider: David Fidock and Eric Ekland, Columbia University
Keywords: NIH Roadmap, MLPCN, MLI, MLSMR, qHTS, NCGC, qHTS, malaria, luciferase, viability
Four microliters of culture medium (RPMI 1640 with 0.5% w/v Albumax (GIBCO), 24 mM sodium bicarbonate and 10 ug/mL gentamycin) were dispensed by a Multi-drop Combi into white solid 1536-well plates (Grenier) and 23 nL compound was added by a pin tool. Four microliters of infected erythrocytes (2% hematocrit, 0.1% parasitemia final concentration) in culture medium were dispensed and the plates incubated for 48 hours at 37 C in 5% CO2. Two microliters of luciferase detection reagent was added and luminescence was detected by a ViewLux (PerkinElmer) reader.
On the % scale 0 is the no-effect control and ±100 the full control effect; potency means the concentration at half of the fitted maximal effect.

SMILES	activity change, negative = inhibition	Potency
CS(=O)(=O)c1ccccc1C(=O)Nc1ccc2sccc2c1	8.68%	
COc1ccc(C(=O)NNc2cc(C)nc(NNC(=O)c3ccc(OC)cc3)n2)cc1	58%	
Cc1ccccc1Nc1nc(-c2cccnc2)cs1	20.1%	
OC(COc1ccc(F)cc1Cl)CN1CCc2ccccc2C1 (stereo unspecified)	-0.387%	
CCN(CC)C(=O)c1nc[nH]c1C(=O)N(C)Cc1ccccc1	51.8%	
COc1ccc(Oc2cn[nH]c2-c2ccc(OC)cc2O)cc1		6.57 µM (active)
CS(=O)(=O)N1CCc2cc(C(=O)Nc3ccccc3Br)ccc21	88.1%	
COc1ccc(Nc2ncnc3sc(-c4ccccc4)cc23)c(OC)c1	-11%	
N#CC1(NC(=O)COC(=O)CCN=C2NS(=O)(=O)c3ccccc32)CCCCC1	0.444%	
O=S(=O)(c1ccc(F)cc1)N1CCN(Cc2ccccc2C(F)(F)F)CC1	-6%	
O=C(Nc1ccc(S(=O)(=O)Nc2ccccn2)cc1)c1ccccc1	16.3%	
C=CCn1c(N)cc(=O)nc1SCC(=O)Nc1cccc2ccccc12	1.48%	
CCc1ccc(C(=O)OCC(=O)Nc2cccc(S(=O)(=O)NC3=NCCCCC3)c2)cc1		10.4 µM (active)
COc1ccc(CNC(=O)CCN2C(=O)c3ccccc3C2=O)cc1	-4.91%	
CCOc1ccc(/C=N\NC(=O)c2c(C)nc3cc(C)ccn23)cc1	-2.1%	
Cc1ccc(NS(=O)(=O)c2ccc(C(=O)NCCCN3CCOCC3)cc2)cc1	4.35%	

SMILES	activity change, negative = inhibition	Potency
COc1ccc(NC(=O)[C@H](NC(=O)[C@@H]2Cc3ccccc3CN2)c2ccccc2)cc1	-16.2%	
Cc1ccc(C(=O)NC2CCN(C(=O)Nc3ccccc3Cl)CC2)cc1	-7.87%	
COc1ccc(NC(=O)COC(=O)Cn2c(C)nc3ccccc32)cc1OC	9.03%	
Cc1nn(-c2ccccc2)c2c1C(c1ccc(F)cc1)C(C#N)=C(N)O2 (stereo unspecified)	-21.9%	
O=C(CCCN1C(=O)/C(=C\c2ccco2)SC1=S)Nc1cccc2ccccc12	5.18%	
Cc1cnc(C(=O)Oc2cccc(Cl)c2Cl)cn1	59.4%	
COc1ccccc1C(=O)N(Cc1ccc(C)o1)C1CCS(=O)(=O)C1 (stereo unspecified)	27.3%	
Cc1cc(SCc2c(F)cccc2Cl)nc(=O)[nH]1	-16.1%	
Cc1cc(C)cc(C(=O)N(CCc2ccccc2)C2=CC3CCC(C2)N3C)c1 (stereo unspecified)		11.7 µM (active)
CCN1CCN(c2ccc(S(=O)(=O)N3CCCCC3)cc2NC(=O)c2cccc(NC(C)=O)c2)CC1		13.1 µM (active)
COc1ccc(CC(=O)N/N=C(\C)c2ccccn2)cc1		3.29 µM (active)
O=C(COC(=O)c1cnc(Cl)c(Cl)c1)NCc1ccco1	21.2%	
COC(=O)c1ccc(CN2CCN(CCCc3ccccc3)C(CCO)C2)cc1 (stereo unspecified)	-11%	
Cn1c(=O)c(=O)n(C)c2cc(S(=O)(=O)CCC(=O)N3CCCCC3)ccc21	-2.89%	
CCOc1ccc(N2C(=O)CSC2=NC#N)cc1	-21.6%	
